# Records with an inconclusive call do not appear. Calls of active or inactive are those of the source. Rule for the calls: active = hit-call score of the fitted dose curve at least 0.9, where 1 is the maximum; inconclusive = response in the unintended direction; inactive = score below 0.9.
# Legend:
# NCBI gene 100848466 = experiment: NVS_NR_bPR: NovaScreen (NVS) Nuclear Receptor Binding Assay for bovine Progextron Receptor (PR) (AID 2283343);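 for AC50: actives lower bound radioligand signal below DMSO meaning displacement of the label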
# In short: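 Competitive radioligand binding with membranes from bovine uterus, scintillation read-out at 18 h post-dose. Compounds first tested in duplicate at 25 uM, then actives in concentration series; loss-of-signal relative to DMSO.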
# [1] = target: human Constitutive Androstane Receptor (CAR), NR1I3 (gene 9970) (UniProt Q14994); experiment: NVS_NR_hCAR_Antagonist: NovaScreen (NVS) Nuclear Receptor Binding Assay for human Constitutive Androstane Receptor Antagonism (CAR) (AID 2283344)
# In short: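 Single 25 uM duplicate primary screen, with concentration-series follow-up on actives. Cell-free binding format run in antagonist mode, TR-FRET signal taken 1 h post-dose; activity is signal loss relative to DMSO.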
# [2] = test system: guinea pig Histamine Receptor (H2), gene 100729734; experiment: NVS_GPCR_gH2: NovaScreen (NVS) G Protein-Coupled Receptor Assay for guinea pig Histamine Receptor (H2) (AID 2283342)
# In short: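 Guinea pig striatal membrane preparation with specific radioligand; bound counts measured by filtration and scintillation 1 h post-dosing, DMSO as baseline. Chemicals passing a 25 uM duplicate screen were titrated to a 50 uM maximum.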
# [3] = target: chimpanzee Androgen Receptor (AR), AR (gene 747460) (UniProt O97775); experiment: NVS_NR_cAR: NovaScreen (NVS) Nuclear Receptor Binding Assay for chimpanzee Androgen Receptor (AR) (AID 2283346);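 note: radioligand displacement from AR measured by scintillation counting in a cell-free assay; a loss of bound radioligand signal versus DMSO counts as binding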
# In short: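 Cell-free competition binding with insect-cell (Sf9/Sf21) extracted chimpanzee AR; scintillation signal from lysate at 72 h. Screened in duplicate at 25 uM, then concentration-response for actives; fitting relative to DMSO.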
# [4] = target: Bile acid receptor (Homo sapiens) (UniProt Q96RI1); experiment: NVS_NR_hFXR_Antagonist: NovaScreen (NVS) Nuclear Receptor Binding Assay for human Farnesoid X Receptor Antagonism (FXR) (AID 2283350)
# In short: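 Antagonist-format time-resolved FRET binding assay with extracted human receptor protein, read 1 hour after compound addition. Compounds first screened at 25 uM in duplicate, then actives tested in concentration series, with loss of signal relative to DMSO.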
# [5] = target: Estrogen receptor (Homo sapiens) (UniProt P03372); experiment: OT_ER_ERaERa_1440: Odyssey Thera (OT) 24-hour HEK293T Protein-Complementation Assay for Estrogen Receptor-alpha/-alpha Homodimer (AID 2283349);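 note: hits raise fluorescence above DMSO for agonists and antagonists alike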
# In short: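 HEK293T, stable ERα LBD (aa 310-547) homodimer PCA; 24 h compound exposure; mean fluorescence intensity (nuclear for agonists, nuclear plus cytoplasmic for antagonists) vs vehicle; positive fitting direction, DMSO baseline.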
# [6] = target: Estrogen receptor (Homo sapiens) (UniProt P03372); experiment: OT_ER_ERaERa_0480: Odyssey Thera (OT) 8-hour HEK293T Protein-Complementation Assay for Estrogen Receptor-alpha/-alpha Homodimer (AID 2283351);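 note: rise in fluorescence from reassembled reporter fragments on ERα LBD homodimer in nucleus or whole cell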
# In short: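 HEK293T cells stably expressing a PCA pair of ER alpha LBD (residues 310-547) were dosed for 8 hours. The gain in fluorescence intensity, nuclear for agonists and whole-cell for antagonists, was measured by laser scanning cytometry against DMSO vehicle.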
# [7] = target: Bile acid receptor (Homo sapiens) (UniProt Q96RI1); experiment: NVS_NR_hFXR_Agonist: NovaScreen (NVS) Nuclear Receptor Binding Assay for human Farnesoid X Receptor Agonism (FXR) (AID 2283347)
# In short: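 Agonist-mode FXR assay read by time-resolved FRET 1 h after compound addition, using isolated human receptor protein without cells. Duplicate 25 uM single-point primary screen, concentration series for confirmed actives; DMSO as baseline.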
# [8] = target: Estrogen receptor (Homo sapiens) (UniProt P03372); experiment: NVS_NR_hER: NovaScreen (NVS) Nuclear Receptor Binding Assay for human Estrogen Receptor (ER) (AID 2283348)
# In short: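 Cell-free MCF7-derived ER preparation, specific radioligand displaced by test compound, read by scintillation counting 18 h post-dosing. Duplicate single-point 25 uM screen, then concentration-response confirmation; DMSO baseline.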
# Bile acid receptor (Homo sapiens), sequence (Q96RI1 whole entry, looked up): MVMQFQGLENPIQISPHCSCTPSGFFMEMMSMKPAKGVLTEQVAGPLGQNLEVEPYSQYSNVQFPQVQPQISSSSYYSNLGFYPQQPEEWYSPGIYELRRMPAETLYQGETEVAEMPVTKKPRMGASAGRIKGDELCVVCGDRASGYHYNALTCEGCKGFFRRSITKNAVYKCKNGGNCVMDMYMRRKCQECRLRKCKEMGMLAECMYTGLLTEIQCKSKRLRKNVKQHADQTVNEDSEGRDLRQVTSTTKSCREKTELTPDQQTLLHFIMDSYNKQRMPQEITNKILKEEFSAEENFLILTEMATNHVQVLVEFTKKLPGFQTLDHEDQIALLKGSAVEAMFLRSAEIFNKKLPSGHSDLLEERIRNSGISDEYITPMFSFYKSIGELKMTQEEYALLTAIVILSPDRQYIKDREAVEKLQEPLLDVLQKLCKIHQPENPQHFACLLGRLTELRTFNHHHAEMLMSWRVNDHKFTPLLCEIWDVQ
# human Constitutive Androstane Receptor (CAR), NR1I3 (gene 9970), sequence (Q14994 whole entry, looked up): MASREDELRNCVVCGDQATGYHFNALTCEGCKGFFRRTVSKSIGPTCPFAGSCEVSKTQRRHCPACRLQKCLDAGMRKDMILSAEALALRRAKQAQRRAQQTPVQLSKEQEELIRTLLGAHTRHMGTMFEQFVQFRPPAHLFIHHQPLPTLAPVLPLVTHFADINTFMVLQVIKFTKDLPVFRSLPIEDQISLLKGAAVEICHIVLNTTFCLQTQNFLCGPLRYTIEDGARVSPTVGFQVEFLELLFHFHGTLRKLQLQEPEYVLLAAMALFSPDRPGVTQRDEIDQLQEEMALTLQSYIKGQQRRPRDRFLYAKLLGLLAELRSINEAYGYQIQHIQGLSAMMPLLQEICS
# Estrogen receptor (Homo sapiens), sequence (P03372 whole entry, looked up, the tested form may be a part): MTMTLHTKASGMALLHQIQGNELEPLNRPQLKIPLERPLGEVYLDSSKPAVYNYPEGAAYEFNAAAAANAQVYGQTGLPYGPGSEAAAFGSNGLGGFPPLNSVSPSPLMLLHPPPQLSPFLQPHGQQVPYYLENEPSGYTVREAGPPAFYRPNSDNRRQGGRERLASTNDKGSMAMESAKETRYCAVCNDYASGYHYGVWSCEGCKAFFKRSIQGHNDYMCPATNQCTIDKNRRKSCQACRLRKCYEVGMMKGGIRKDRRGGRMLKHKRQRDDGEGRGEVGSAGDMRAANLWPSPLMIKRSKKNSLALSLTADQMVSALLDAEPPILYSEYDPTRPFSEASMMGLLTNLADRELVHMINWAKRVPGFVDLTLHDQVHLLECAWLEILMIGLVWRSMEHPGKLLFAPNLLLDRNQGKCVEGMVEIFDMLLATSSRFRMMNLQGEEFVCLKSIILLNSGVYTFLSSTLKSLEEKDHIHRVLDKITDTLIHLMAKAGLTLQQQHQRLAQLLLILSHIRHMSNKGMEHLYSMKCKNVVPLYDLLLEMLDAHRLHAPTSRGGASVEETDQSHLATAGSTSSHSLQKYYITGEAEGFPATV
# chimpanzee Androgen Receptor (AR), AR (gene 747460), sequence (O97775 whole entry, looked up): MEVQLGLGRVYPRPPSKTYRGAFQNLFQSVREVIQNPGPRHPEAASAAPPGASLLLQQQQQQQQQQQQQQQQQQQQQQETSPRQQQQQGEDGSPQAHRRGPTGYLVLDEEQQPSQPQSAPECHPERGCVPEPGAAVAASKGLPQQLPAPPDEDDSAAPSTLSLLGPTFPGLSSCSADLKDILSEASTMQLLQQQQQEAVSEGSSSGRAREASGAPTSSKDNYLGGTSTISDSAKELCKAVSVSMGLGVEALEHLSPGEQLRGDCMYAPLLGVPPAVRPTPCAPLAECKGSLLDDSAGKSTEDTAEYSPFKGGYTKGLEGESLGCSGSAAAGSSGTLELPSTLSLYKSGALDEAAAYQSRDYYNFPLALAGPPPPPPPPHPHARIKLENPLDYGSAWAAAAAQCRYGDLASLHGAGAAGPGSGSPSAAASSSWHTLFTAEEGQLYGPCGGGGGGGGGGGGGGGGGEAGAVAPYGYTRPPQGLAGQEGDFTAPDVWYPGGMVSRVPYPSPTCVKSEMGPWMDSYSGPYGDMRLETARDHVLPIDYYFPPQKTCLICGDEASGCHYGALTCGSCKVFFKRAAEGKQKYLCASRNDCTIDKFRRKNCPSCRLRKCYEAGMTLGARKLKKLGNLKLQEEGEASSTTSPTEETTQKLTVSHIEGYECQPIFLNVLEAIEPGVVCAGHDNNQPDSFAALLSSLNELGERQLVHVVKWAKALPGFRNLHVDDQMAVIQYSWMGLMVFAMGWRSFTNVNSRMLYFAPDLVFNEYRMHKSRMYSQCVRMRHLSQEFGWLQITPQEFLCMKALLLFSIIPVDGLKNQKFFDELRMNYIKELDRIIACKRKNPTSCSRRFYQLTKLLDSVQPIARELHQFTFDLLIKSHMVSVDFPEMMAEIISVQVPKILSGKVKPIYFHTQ
structure (smiles),measurement,setting,value
CCC(CC)Nc1c([N+](=O)[O-])cc(C)c(C)c1[N+](=O)[O-],AC50,NCBI gene 100848466,40.1 µM (active)
same,outcome,[1],inactive
COc1ccc(C(=CC(=O)N2CCOCC2)c2ccc(Cl)cc2)cc1OC,outcome,[2],inactive
same,outcome,[1],inactive
same,AC50,[3],17.3 µM (active)
same,outcome,[4],inactive
CCOP(=O)(OCC)Oc1cc(C)nc(C(C)C)n1,outcome,NCBI gene 100848466,inactive
same,outcome,[4],inactive
CN(C)[C@@H]1C(=O)C(C(N)=O)=C(O)[C@@]2(O)C(=O)C3=C(O)c4c(O)cccc4[C@@](C)(O)[C@H]3[C@H](O)[C@@H]12,AC50,[3],11.3 µM (active)
CC1(C(=O)Nc2ccc(O)c(Cl)c2Cl)CCCCC1,outcome,[1],inactive
same,outcome,[4],inactive
CNC(=O)Oc1cccc2c1OC(C)(C)O2,outcome,[1],inactive
same,outcome,[5],inactive
same,outcome,[6],inactive
COP(=O)(OC)OC(Br)C(Cl)(Cl)Br (stereo not drawn),outcome,[5],inactive
same,outcome,[6],inactive
CCC(=O)Nc1ccc(Cl)c(Cl)c1,outcome,[1],inactive
same,AC50,[3],12.4 µM (active)
CCCCSP(=O)(SCCCC)SCCCC,outcome,[1],inactive
Cc1ccn2nc(S(=O)(=O)Nc3c(F)cccc3F)nc2n1,outcome,[4],inactive
CCC(=NOC/C=C/Cl)C1=C(O)CC(C2CCOCC2)CC1=O (stereo not drawn),outcome,[1],inactive
CC(COc1ccc(Oc2ccccc2)cc1)Oc1ccccn1 (stereo not drawn),outcome,[1],inactive
same,AC50,[4],6.89 µM (active)
CCOP(=O)(NC(C)C)Oc1ccc(SC)c(C)c1 (stereo not drawn),AC50,[1],16.8 µM (active)
same,AC50,[3],25 µM (active)
Cc1cc(C2CC2)nc(Nc2ccccc2)n1,AC50,[1],25 µM (active)
same,outcome,[5],inactive
same,outcome,[6],inactive
CON=C(C(=O)OC)c1ccccc1CON=C(C)c1cccc(C(F)(F)F)c1,outcome,[1],inactive
O=[N+]([O-])c1cc(C(F)(F)F)c(Cl)c([N+](=O)[O-])c1Nc1ncc(C(F)(F)F)cc1Cl,outcome,[1],inactive
same,outcome,[5],inactive
CCCCOC(=O)[C@@H](C)Oc1ccc(Oc2ccc(C#N)cc2F)cc1,outcome,[5],inactive
same,outcome,[6],inactive
CCCCOC(=O)c1ccccc1C(=O)O,outcome,[7],inactive
same,outcome,[4],inactive
N#CSCSC#N,outcome,[1],inactive
same,outcome,[7],inactive
CCCCN(CC)c1c([N+](=O)[O-])cc(C(F)(F)F)cc1[N+](=O)[O-],outcome,[1],inactive
COc1cccc(C(=O)NN(C(=O)c2cc(C)cc(C)c2)C(C)(C)C)c1C,outcome,[1],inactive
Nc1c(Cl)cc([N+](=O)[O-])cc1Cl,AC50,[3],15.4 µM (active)
same,outcome,[7],inactive
same,outcome,[5],inactive
same,outcome,[6],inactive
CSc1nnc(C(C)(C)C)c(=O)n1N,outcome,[1],inactive
same,outcome,[4],inactive
CSC1=N[C@@](C)(c2ccccc2)C(=O)N1Nc1ccccc1,AC50,[1],3.63 µM (active)
COP(=O)(OC)SCn1c(=O)oc2cc(Cl)cnc21,outcome,[8],inactive
same,outcome,[5],inactive
CCc1cccc(CC)c1N(COC)C(=O)CCl,AC50,[1],9.33 µM (active)
same,AC50,[3],34.6 µM (active)
same,outcome,[5],inactive
CSc1nc(NC(C)C)nc(NC(C)C)n1,outcome,[5],inactive
same,outcome,[6],inactive
